Most compounds without a hit are left out; they make up all but 7.5% or so of the library.
FLuc counter: qHTS profiling assay for firefly luciferase inhibitor/activator using purifed enzyme and Km concentrations of substrates (counterscreen for miR-21 project); Luciferin 4-monooxygenase (Photinus pyralis), P08659; purified FLuc, Km substrates, luminescence inhibition; Potency, µM (top dose mostly 57.5 µM), for inactives: at the top dose activity change, negative = inhibition, usual class: inhibitors; actives 6.9% (n = 360,000); AID 588342, 2011;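 also: plate controls were vehicle for no effect and reference inhibitor for full effect; nearly all actives have a fitted effect of over 55% in size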
Target sequence (P08659 whole entry, looked up): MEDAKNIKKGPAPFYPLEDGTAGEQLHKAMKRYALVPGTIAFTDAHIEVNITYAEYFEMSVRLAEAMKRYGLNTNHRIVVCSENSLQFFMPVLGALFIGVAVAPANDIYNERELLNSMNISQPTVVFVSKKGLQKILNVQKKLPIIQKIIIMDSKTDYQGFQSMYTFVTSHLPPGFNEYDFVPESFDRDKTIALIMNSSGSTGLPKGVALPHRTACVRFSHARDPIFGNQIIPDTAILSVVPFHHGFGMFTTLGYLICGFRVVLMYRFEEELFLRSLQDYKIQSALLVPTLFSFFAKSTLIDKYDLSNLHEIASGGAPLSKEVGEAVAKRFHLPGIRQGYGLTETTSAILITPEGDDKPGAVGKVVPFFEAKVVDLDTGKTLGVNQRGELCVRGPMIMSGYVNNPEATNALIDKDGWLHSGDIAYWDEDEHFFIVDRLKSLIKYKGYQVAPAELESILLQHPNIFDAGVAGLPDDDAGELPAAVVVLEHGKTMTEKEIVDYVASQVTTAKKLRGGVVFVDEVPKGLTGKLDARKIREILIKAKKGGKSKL
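Biochemical qHTS of compounds, final roughly 60 µM downward over six points, against 10 nM purified firefly luciferase using Km concentrations of substrates (10 uM D-luciferin, 10 uM ATP) in Tris acetate pH 7.5 buffer; luminescence output.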
NPC1 promoter act: qHTS Assay for NPC1 Promoter Activators; Huh7 NPC1 promoter luciferase reporter, 24 h; Potency, µM (doses to about 9.22 µM), for inactives: at the highest dose activation, actives largely listed as activators; actives 2.4% (n = 320,000); AID 485313, 2010; also: % of control where 0% means no effect; nearly all actives have a fitted effect of over 60% in size
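Readout is luciferase luminescence, reflecting NPC1 promoter activation in stably transfected Huh7 cells after 24 h compound exposure at 37 °C in reduced-serum medium with 10% FBS.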
KinaseGlo FLuc: Counterscreen for Luciferase (Kinase-Glo TM) Inhibition. Luciferin 4-monooxygenase (Photuris pensylvanica), Q27757. Kinase-Glo luciferase, ATP luminescence, 8 min. Potency, µM (series often up to 38.3 µM), for the others: top-dose activity change, negative = inhibition, usual class: inhibitors. actives 0.28% (n = 200,000). AID 1379, 2008; also: % is scaled to controls: 0 for no effect and ±100 for the full control effect; nearly all actives have a fitted effect of over 60% in size
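Inhibition of Kinase-Glo luciferase light generation was assessed at 10 uM ATP in pH 7.2 imidazole buffer, with luminescence measured after eight minutes at ambient temperature.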
SMN2 splice enh: qHTS Assay for Enhancers of SMN2 Splice Variant Expression; HEK293 SMN2-luciferase splicing reporter, luminescence, 30-36 h; Potency, µM (series often up to 46.1 µM), for inactives: at the top dose activity change, positive = activation, actives largely listed as activators; actives 2.8% (n = 210,000); AID 1458, 2008; also: % of control where 0% means no effect; nearly all actives have a fitted effect of over 55% in size
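qHTS luciferase splicing reporter: luminescence rises when SMN2 exon 7 is included in transfected HEK293 cells. Compound exposure lasted 30-36 h at 37C, with 4.5 mM final sodium butyrate as control, followed by a ONE-Glo read.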
ELG1 genotoxic: qHTS screen for small molecules that induce genotoxicity in human embryonic kidney (HEK293T) cells expressing luciferase-tagged ELG1. HEK293T ELG1-luciferase reporter, luminescence, 16 h. Potency, µM (top dose mostly 46 µM), for inactives: at the top dose activity change, positive = activation, hits mostly activators. actives 1.3% (n = 330,000); also: % of control where 0% means no effect; nearly all actives have a fitted effect of over 60% in size
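Genotoxicity was scored as increased ELG1-luciferase reporter signal, measured by ONE-Glo luminescence (30 min, room temperature). Compound or vehicle exposure of the HEK293T reporter cells lasted 16 hr at 37°C.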
Rab9 promoter act: qHTS Assay for Rab9 Promoter Activators; Huh7 Rab9 promoter-luciferase reporter, luminescence, 24 h; Potency, µM (highest dose often 9.22 µM), for inactives: at the highest dose activation, negative = inhibition, most hits filed as activators; actives 2.8% (n = 320,000); also: % of control where 0% means no effect; nearly all actives have a fitted effect of over 60% in size
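Rab9 promoter-driven luciferase in stably transfected Huh7 cells; 1500 cells/well rested 2 h, exposed to compound in DMSO for 24 h at 37 °C, 5% CO2. Luminescence read 10 min after adding luciferase reagent at ambient temperature.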
Numbers without * were called inactive; ? = inconclusive; / = not tested or not shown; [ ] = remark or other dose. Calls follow the shape of the dose curve; as a rule, active = well fitted curve in the direction sought with a large enough effect; inconclusive = small, poorly fitted or top-dose-only effect, or another doubt; inactive = no such curve, though single readings can be large; an effect the other way counts as inactive or inconclusive. Potency is read from the fitted curve at half-maximal effect.

SMILES	FLuc counter	NPC1 promoter act	KinaseGlo FLuc	SMN2 splice enh	ELG1 genotoxic	Rab9 promoter act
CCCn1c(-c2ccc(S(=O)(=O)N3CCOCC3)cc2)csc1=Nc1ccc(OCC)cc1	2%	/	/	-46%	/	/
Cc1ccc(NC(=O)c2ccc3nc[nH]c3c2)c(O)c1	19µM*	3.2µM*	-4%	13µM*	?	?
CCc1noc(-c2ccc(NC(C)c3ccccc3)c([N+](=O)[O-])c2)n1 (stereo unspecified)	0%	/	/	/	/	/
Cc1ccc(-n2c(C)cc(/C=C3\SC(=O)NC3=O)c2C)cc1	2.7µM*	2.5µM*	/	/	?	0.71µM*
COc1ccc(Oc2ccc(-c3ccn[nH]3)cc2)cc1	24µM*	?	/	/	10%	?
Cc1n[nH]c(=O)n1-c1ccc(OCc2ccccc2)cc1	21µM*	?	-2%	/	?	2.8µM*
Nc1c(C(=O)Nc2ccccc2Cl)nnn1Cc1cccc(Cl)c1	-2%	/	/	-34%	/	/
COc1ccc(/C=C2\SC(=O)N(CCNC(=O)CN3C(=O)NC4(CCCC4)C3=O)C2=O)cc1	3%	11%	/	/	4%	24%
Cc1cc(C(=O)OCC(=O)c2ccc(Br)s2)c(C)o1	?	2%	-1%	6%	3%	7%
COc1cccc(C(=O)Oc2c(Sc3ccc(C)cc3)c(C)nn2C(C)(C)C)c1OC	0%	/	/	-82%	/	/
Nc1cc(Cl)nc(N/N=C/c2ccccc2[N+](=O)[O-])n1	24µM*	?	-12%	?	25%	?
CCOC(=O)Nc1ccc(C(=O)Oc2ccccc2)c(O)c1	15µM*	19%	-9%	8%	16%	?
O=C(COCc1cc(-c2cccs2)on1)Nc1cccc(Cl)c1Cl	0%	/	/	/	/	/
Cc1cccc(-c2nnc(SCc3ccccc3)o2)c1	11µM*	?	-2%	?	?	?
Cc1cc(NC(=O)CSc2ccc(-c3nc4cc(C)c(C)cc4[nH]3)cn2)no1	0.19µM*	2µM*	?	-26%	?	0.45µM*
CCC(CO)Nc1ncnc2c1cnn2-c1ccc(C)cc1 (stereo unspecified)	3.4µM*	/	/	/	/	/
O=C(Nc1cc(Br)ccc1O)c1cc(-c2cccs2)on1	?	23%	/	/	29%	?
Cc1ccc(CSc2nnc(SCC(=O)N/N=C/c3ccc(C(=O)O)cc3)s2)cc1	0.24µM*	-2%	/	/	6%	-1%
NC(=O)COc1cccc2cccnc12	2%	0%	-2%	-1%	3%	12%
COc1ccc(C2=NOC(CNC(N)=S)C2)cc1 (stereo unspecified)	11µM*	1µM*	-10%	13µM*	12%	0.71µM*
Cc1ccc(C2CC(=O)N(Cc3ccc(F)cc3)c3c2c(C)nn3-c2nc(C)cc(C)n2)cc1 (stereo unspecified)	5%	/	/	/	/	/
O=[N+]([O-])c1cc2c(cc1C=Nc1ccccc1)OCO2	-13%	-1%	-4%	-8%	1%	0%
Cc1ccccc1OCc1nnc(SCC(=O)Nc2ccc(N3CCOCC3)cc2)n1C	?	5%	/	/	13%	6%
COc1ccc(N=Cc2sc3ccccc3c2Cl)cc1	4.8µM*	28%	1%	1%	10%	4%
Cc1cc(C(=O)Nc2ccc3c(c2)OCCO3)c(C)o1	7.6µM*	?	-5%	11µM*	4.6µM*	3.2µM*
SMILES	FLuc counter	NPC1 promoter act	KinaseGlo FLuc	SMN2 splice enh	ELG1 genotoxic	Rab9 promoter act
COc1ccc(-n2c(N)c(C(=O)NCc3ccco3)sc2=S)cc1	-2%	-1%	1%	-2%	?	4.5µM*
Cc1ccccc1NC(=O)CSc1nnc(NC(=O)c2ccco2)s1	27µM*	1%	/	/	8%	10%
COc1ccc(C(=O)CCC(=O)Nc2cc(C)ccc2C)cc1	-4%	/	/	/	/	/
O=C(Nc1cccc(NC(=O)c2c(F)cccc2F)n1)c1c(F)cccc1F	-13%	-2%	/	/	-1%	-4%
O=C(CSc1nnc(NC(=O)c2ccc(F)cc2F)s1)NC1CC1	7.6µM*	?	/	/	?	?
Cn1ncc(S(=O)(=O)Cc2ccccc2)c(Br)c1=O	/	-15%[46.1 µM]	/	/	/	-3%[46.1 µM]
CCc1ccccc1NC(=O)c1sc2nc(C)cc(COC)c2c1N	5%	/	/	/	/	/
O=C(NC(=S)Nc1ccccn1)c1cccc([N+](=O)[O-])c1	24µM*	1.3µM*	/	/	?	1.6µM*
CCc1ccc(CNC(=O)c2cnc3sc(N4CCCC4)nn3c2=O)cc1	-2%	/	/	/	/	/
Cc1[nH]n(-c2ccccc2)c(=O)c1/C=N/Nc1nncc(-c2ccccc2)n1	13µM*	-14%	-1%	-83%	?	-36%
Cc1cc(OCC(=O)N(C)Cc2ccccc2)ccc1Cl	15µM*	?	/	/	14%	4.5µM*
Cc1ccsc1/C=N/Nc1nc2ccccc2[nH]1	3.4µM*	2.5µM*	-13%	11µM*	?	2.5µM*
O=C(c1ccccc1)N1CCCCCC1	0%	0%	3%	-13%	1%	-4%
COc1ccc(OC)c(C(=O)c2c(C)oc3cc([N+](=O)[O-])c(O)c([N+](=O)[O-])c23)c1	21µM*	1%	/	/	3%	4%
C/C(=N\NC(=O)c1ccccc1)c1ccc(-n2ccnc2)cc1	-19%	1%	/	/	1%	1%
O=C(Nc1sc2c(c1C(=O)O)CCCC2)c1ccc(F)cc1	15µM*	28%	/	/	4%	?
CCC(C)NC(=O)Cn1c(=O)n(-c2ccc(Cl)c(Cl)c2)c(=O)c2c(C)c(C(=O)N(CC)CC)sc21 (stereo unspecified)	0%	/	/	/	/	/
O=C(c1cc(-c2ccc(Cl)c(Cl)c2)on1)N1CCOCC1	3µM*	1.4µM*	/	/	?	2.8µM*
Cc1ccc(CN(C)C(=O)c2cc(COc3ccc(F)cc3Cl)on2)o1	21µM*	14%	-2%	/	9%	14%
COc1cccc(CNc2ncc(-c3ccc(Br)cc3)n2C)c1	-12%	/	/	/	/	/
CCCN(Cc1cc2cccc(C)c2[nH]c1=O)C(=O)c1cccc(Cl)c1	-7%	/	/	5%	/	/

Screening data deposited in PubChem by National Center for Advancing Translational Sciences (NCATS).
